Experimental data taken from the supplement of paper PMC11732987, “Enantioselective OTUD7B fragment discovery through chemoproteomics screening and high-throughput optimisation” (Communications Chemistry, 2025).

How the values were obtained:
Experiment in all cases: log2 ratio of Biotin-Ahx-Ub-VS probe labelling (fragment/DMSO); higher = less target engagement (more negative = stronger competition), active = hit call of the paper (q ≤ 0.05, log2 ratio ≤ -1)
Conditions in all cases: compound concentration: 200 uM; treatment time: 3 h
USP34 = USP34 (UniProt Q70CQ2)
Summary of the method: (§1)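 The table lists average log2 ratios of fragment over vehicle, from an unpaired t-test on global-median-normalised Spectronaut label-free quantities. Proteins with ≥2 unique peptides were used. Samples were HEK293T lysate (495 µg) treated in triplicate with fragment at 200 µM or vehicle for 3 h, then with Biotin-Ahx-Ub-VS (0.5 µM final) for 1 h, with labelled DUBs NeutrAvidin-enriched and run by diaPASEF LC-MS/MS.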

USP36 = biological target: T1, USP36 (UniProt Q9P275)
T1 sequence (whole entry): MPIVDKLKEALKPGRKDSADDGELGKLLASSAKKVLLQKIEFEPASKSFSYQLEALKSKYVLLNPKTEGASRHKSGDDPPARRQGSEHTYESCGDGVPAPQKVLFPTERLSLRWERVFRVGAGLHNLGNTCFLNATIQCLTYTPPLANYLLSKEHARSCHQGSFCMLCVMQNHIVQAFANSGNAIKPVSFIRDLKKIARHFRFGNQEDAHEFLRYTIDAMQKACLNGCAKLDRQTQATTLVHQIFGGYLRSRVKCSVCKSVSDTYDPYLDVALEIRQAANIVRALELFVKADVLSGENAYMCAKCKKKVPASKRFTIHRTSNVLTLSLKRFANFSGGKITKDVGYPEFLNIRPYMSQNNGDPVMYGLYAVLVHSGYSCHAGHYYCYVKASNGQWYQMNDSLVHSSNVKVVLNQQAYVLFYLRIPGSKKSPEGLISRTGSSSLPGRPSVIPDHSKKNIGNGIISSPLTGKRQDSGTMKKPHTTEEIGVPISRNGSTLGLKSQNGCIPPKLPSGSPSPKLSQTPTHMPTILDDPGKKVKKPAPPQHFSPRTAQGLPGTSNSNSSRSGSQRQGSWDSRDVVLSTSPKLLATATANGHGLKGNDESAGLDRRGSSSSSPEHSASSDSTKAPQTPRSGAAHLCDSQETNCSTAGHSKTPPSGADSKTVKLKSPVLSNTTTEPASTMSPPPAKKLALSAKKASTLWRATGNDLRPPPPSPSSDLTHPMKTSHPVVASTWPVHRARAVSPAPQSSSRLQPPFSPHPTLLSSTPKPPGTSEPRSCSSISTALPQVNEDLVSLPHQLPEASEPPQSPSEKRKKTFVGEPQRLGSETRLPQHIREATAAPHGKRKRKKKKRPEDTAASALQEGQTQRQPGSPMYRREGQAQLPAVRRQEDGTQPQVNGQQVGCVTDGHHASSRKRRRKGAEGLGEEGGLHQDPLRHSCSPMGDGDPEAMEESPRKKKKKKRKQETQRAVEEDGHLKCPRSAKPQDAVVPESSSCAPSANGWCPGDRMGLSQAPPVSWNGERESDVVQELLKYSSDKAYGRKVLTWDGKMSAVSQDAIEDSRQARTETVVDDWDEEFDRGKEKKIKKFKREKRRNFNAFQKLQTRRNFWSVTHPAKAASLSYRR
Summary of the method: as §1

USP38 = biological target: T2, USP38 (UniProt Q8NB14)
T2 sequence (whole entry): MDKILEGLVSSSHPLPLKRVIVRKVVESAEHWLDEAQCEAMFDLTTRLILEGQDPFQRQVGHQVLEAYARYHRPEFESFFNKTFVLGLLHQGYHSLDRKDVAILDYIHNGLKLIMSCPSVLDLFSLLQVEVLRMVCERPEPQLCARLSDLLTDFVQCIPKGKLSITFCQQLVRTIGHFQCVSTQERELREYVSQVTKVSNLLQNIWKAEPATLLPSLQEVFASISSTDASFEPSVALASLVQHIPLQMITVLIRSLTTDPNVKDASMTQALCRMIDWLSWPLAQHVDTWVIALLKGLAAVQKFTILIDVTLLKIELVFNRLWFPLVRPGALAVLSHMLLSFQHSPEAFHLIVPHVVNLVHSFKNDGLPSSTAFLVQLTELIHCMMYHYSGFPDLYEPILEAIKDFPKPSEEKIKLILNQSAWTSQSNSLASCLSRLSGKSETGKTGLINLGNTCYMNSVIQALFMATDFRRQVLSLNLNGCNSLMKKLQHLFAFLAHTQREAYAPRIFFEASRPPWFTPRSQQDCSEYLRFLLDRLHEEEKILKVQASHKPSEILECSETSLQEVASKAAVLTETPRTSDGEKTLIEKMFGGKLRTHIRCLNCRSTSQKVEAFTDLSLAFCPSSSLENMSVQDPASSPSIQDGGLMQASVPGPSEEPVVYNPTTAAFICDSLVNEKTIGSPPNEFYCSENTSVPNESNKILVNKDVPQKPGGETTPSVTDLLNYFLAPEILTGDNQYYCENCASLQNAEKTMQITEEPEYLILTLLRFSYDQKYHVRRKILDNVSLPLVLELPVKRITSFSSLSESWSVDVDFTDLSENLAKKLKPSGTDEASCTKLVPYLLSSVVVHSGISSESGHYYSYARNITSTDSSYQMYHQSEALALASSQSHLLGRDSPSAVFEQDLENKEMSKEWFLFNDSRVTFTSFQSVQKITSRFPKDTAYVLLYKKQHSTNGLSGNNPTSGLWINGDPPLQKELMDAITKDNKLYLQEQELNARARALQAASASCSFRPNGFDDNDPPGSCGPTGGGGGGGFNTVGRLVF
Summary of the method: as §1

USP39 = biological target: T3, USP39 (UniProt Q53GS9)
T3 sequence (whole entry): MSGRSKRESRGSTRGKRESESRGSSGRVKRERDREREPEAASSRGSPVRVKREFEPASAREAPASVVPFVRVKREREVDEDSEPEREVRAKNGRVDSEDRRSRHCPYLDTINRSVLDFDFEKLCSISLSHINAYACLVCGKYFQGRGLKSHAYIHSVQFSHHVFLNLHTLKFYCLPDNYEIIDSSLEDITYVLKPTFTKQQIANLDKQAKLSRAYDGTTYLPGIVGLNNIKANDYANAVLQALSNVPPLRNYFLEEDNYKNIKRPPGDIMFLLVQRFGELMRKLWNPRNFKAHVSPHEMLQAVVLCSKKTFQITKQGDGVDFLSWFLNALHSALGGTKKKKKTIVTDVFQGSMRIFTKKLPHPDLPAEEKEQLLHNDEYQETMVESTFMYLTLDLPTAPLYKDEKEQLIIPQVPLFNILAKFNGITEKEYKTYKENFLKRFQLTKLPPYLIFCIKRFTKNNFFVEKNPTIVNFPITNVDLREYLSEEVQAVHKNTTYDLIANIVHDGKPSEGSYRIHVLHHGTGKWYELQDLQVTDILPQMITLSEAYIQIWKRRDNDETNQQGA
Summary of the method: as §1

USP4 = biological target: T4, USP4 (UniProt Q13107)
T4 sequence (whole entry): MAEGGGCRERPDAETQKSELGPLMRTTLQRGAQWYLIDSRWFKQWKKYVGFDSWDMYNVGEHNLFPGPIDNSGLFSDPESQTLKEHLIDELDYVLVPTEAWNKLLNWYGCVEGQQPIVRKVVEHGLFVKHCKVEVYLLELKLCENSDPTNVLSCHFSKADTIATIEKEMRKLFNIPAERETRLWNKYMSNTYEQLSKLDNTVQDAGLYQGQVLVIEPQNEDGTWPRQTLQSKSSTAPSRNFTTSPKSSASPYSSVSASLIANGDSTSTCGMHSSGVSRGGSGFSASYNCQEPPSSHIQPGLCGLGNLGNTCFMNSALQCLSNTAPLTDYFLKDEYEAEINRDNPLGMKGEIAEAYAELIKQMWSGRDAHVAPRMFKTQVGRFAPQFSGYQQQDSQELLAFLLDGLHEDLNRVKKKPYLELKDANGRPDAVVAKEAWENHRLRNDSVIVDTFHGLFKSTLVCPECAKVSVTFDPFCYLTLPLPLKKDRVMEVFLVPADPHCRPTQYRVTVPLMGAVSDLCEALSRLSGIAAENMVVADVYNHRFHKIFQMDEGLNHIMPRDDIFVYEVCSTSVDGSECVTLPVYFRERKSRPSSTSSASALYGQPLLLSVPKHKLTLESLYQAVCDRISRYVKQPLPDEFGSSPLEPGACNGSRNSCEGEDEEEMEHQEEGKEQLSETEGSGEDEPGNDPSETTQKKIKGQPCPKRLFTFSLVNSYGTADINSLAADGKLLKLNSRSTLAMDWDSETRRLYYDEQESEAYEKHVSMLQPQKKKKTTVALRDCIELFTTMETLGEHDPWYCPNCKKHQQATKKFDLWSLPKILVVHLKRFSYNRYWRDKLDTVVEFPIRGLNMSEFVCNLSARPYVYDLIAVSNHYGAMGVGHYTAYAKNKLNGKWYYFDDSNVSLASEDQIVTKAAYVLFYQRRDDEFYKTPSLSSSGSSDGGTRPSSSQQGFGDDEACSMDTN
Summary of the method: as §1

Measured: log2 ratio of Biotin-Ahx-Ub-VS probe labelling

Chain of USP34 (Q70CQ2 whole entry, the tested form may be a part): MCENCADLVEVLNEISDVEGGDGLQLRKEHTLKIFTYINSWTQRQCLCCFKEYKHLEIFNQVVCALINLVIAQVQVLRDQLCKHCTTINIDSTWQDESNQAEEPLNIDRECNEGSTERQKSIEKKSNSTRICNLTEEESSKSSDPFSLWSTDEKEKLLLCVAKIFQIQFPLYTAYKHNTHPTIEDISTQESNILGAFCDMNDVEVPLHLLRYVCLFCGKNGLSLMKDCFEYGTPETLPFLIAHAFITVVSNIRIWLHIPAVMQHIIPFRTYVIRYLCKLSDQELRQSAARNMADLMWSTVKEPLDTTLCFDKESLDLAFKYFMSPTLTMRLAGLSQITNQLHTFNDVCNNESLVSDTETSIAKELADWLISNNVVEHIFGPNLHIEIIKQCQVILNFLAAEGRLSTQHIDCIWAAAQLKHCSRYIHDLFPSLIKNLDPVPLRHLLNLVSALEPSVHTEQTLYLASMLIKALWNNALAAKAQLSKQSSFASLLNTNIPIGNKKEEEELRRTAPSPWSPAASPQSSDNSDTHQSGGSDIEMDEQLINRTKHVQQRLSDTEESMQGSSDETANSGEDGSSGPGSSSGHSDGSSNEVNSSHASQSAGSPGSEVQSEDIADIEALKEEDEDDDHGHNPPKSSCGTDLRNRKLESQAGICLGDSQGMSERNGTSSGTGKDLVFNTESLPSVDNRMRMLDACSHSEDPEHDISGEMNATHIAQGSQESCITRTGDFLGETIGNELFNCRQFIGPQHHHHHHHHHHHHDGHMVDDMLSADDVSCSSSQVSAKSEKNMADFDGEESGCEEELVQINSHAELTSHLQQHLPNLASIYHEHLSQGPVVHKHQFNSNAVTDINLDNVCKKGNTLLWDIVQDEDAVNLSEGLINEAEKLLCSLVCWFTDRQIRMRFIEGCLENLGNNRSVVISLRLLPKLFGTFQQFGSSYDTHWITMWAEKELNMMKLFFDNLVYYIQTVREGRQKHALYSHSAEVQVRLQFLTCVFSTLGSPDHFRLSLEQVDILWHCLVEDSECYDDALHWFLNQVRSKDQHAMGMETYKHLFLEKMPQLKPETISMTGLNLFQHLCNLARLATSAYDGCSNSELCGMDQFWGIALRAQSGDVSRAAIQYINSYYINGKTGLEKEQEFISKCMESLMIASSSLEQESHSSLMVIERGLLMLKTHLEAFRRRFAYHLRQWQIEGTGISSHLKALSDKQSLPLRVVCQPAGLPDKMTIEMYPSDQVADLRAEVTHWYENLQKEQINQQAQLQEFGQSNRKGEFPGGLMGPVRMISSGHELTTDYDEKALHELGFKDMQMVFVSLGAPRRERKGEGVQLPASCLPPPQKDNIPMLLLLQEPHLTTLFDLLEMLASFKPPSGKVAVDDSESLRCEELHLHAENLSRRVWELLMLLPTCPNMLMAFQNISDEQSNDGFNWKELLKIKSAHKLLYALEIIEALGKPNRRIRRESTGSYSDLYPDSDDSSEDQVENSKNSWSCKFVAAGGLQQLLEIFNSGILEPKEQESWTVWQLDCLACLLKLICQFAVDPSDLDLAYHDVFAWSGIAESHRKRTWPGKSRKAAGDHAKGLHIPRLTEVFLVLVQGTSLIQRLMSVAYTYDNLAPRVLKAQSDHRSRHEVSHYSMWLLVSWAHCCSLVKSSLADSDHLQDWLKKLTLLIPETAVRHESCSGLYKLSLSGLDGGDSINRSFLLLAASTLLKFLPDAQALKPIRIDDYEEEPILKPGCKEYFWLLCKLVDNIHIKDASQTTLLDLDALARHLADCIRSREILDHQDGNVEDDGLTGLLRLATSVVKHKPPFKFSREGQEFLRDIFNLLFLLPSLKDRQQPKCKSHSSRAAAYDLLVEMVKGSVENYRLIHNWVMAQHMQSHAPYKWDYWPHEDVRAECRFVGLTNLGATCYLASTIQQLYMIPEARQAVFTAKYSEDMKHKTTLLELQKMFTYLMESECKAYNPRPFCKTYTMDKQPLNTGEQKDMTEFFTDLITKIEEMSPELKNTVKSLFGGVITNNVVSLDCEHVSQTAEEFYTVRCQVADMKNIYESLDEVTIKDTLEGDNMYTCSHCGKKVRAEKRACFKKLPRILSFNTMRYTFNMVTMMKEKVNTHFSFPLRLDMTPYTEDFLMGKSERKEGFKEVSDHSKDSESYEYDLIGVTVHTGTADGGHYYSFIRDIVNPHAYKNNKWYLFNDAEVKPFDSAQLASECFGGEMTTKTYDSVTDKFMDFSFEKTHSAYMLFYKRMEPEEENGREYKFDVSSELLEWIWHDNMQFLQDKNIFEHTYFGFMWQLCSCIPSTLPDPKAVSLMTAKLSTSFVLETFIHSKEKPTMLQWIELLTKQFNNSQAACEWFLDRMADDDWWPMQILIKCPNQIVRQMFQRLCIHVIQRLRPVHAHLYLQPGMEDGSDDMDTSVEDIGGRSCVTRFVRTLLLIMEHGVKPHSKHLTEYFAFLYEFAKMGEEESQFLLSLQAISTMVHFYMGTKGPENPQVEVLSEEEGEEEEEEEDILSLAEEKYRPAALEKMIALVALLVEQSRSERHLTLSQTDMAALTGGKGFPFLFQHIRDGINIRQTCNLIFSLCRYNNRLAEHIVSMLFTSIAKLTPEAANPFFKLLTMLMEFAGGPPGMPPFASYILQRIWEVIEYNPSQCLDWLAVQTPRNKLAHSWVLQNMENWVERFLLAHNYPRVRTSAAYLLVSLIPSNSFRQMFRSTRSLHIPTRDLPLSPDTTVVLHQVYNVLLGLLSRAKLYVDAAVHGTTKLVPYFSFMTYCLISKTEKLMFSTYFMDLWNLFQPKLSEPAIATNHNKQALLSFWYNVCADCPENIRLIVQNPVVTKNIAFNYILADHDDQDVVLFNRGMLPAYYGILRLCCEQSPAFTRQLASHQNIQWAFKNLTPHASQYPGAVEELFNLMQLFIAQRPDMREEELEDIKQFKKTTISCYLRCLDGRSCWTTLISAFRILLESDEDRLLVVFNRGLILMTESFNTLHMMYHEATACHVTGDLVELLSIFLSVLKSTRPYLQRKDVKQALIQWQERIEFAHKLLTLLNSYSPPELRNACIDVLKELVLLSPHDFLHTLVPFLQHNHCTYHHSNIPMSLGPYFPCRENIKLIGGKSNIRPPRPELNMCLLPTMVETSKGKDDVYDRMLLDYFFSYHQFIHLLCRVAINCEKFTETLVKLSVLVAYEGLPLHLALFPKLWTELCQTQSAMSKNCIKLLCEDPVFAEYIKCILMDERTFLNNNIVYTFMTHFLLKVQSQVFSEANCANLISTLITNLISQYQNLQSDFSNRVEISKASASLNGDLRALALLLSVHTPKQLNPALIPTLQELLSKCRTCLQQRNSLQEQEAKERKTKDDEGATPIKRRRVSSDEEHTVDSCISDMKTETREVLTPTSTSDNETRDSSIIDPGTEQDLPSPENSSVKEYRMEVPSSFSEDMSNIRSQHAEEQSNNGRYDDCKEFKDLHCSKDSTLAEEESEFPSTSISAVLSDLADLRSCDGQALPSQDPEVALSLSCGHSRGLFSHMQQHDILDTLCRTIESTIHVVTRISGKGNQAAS

Cl.O=C(CCl)NCc1cc2c(nc1O)CCCC2
inactive: USP34 -0.103 | USP36 -0.408 | USP38 -0.0702 | USP39 -0.212 | USP4 -0.0856
